Test results reported in PubChem BioAssay (EPA / NIEHS).
Inconclusive results are not listed. Active and inactive are the calls of the source. How the source made its calls, unless noted: active means hit-call score of the fitted dose curve at least 0.9, where 1 is the maximum; inconclusive means response in the unintended direction; inactive means score below 0.9.

Legend:
[1] = Tanguay_ZF_120hpf_TRUN_legacy: (Legacy) Oregon State University Tanguay Lab 120 Hour Post-fertilization zebrafish Assay for Truncated Body (AID 2283655)
How it was run: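 Truncated body is recorded as a binary endpoint at 120 hpf by brightfield imaging of wild-type 5D larvae. Exposure runs statically from 6 hpf at 28C with 0.64% DMSO; embryos dying earlier are not scored.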

[2] = Tanguay_ZF_120hpf_NC_legacy: (Legacy) Oregon State University Tanguay Lab 120 Hour Post-fertilization zebrafish Assay for Notochord and Tail Malformation (AID 2283656)
How it was run: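 Binary scoring of notochord distortion by brightfield microscopy; embryos dying were not scored. Wild-type Tropical 5D embryos, chorion removed, exposed singly and statically from 6 to 120 hpf, 28C, sealed, 0.64% DMSO.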

[3] = read-out: solute carrier (SLC10A1), SLC10A1 (gene 6554); experiment: LTEA_HepaRG_SLC10A1: Life Technologies and Expression Analysis (LTEA) Assay for solute carrier (SLC10A1) using HepaRG (AID 2283657; active means hit-call score of the fitted dose curve at least 0.9, where 1 is the maximum; inactive means score below 0.9); details: mRNA level, 48 h; actives raise or lower the signal
How it was run: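 HepaRG, 48 h exposure, 8-pt half-log curve from 100 uM in 0.5% DMSO, duplicates. Read-out: TaqMan qRT-PCR of SLC10A1 mRNA, normalized to three housekeeping genes. Gain/loss fit vs DMSO baseline.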

[4] = read-out: matrix metalloproteinase-1 (MMP1), MMP1 (gene 4312); experiment: LTEA_HepaRG_MMP1: Life Technologies and Expression Analysis (LTEA) Assay for matrix metalloproteinase-1 (MMP1) using HepaRG (AID 2283658; active means hit-call score of the fitted dose curve at least 0.9, where 1 is the maximum; inactive means score below 0.9); details: mRNA level, 48 h; actives raise or lower the signal
How it was run: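 HepaRG, ~100,000 cells/well, 48 h pre-culture; serum-free induction medium; test chemical 8 conc (max 100 uM, half-log), duplicate, 48 h; 0.5% DMSO; qRT-PCR MMP1, housekeeping-normalized; gain/loss fit vs DMSO.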

[5] = read-out: ABC Transporter (ABCB1), ABCB1 (gene 5243); experiment: CLD_ABCB1_6hr: CellzDirect (CLD) Gene Expression Assay for ABC Transporter (ABCB1) at 6 hours (AID 2283659);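 further: hits raise ABCB1 transcript above the DMSO vehicle baseline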
Experimental: (§1) CLD_6hr is a cell-based, multiplexed-readout assay that uses hepatocyte, a human liver primary cell, with measurements taken at 6 hours after chemical dosing in a 96-well plate.CLD_ABCB1_6hr is one of 16 assay component(s) measured or calculated from the CLD_6hr assay. It is designed to make measurements of mRNA induction, a form of inducible reporter, as detected with chemiluminescence signals by Quantitative Nuclease Protection Assay (qNPA) technology.Data from the assay component CLD_ABCB1_6hr was analyzed at the endpoint, CLD_ABCB1_6hr, in the positive analysis fitting direction relative to DMSO as the negative control and baseline of activity. Using a type of inducible reporter, gain-of-signal activity can be used to understand changes in the reporter gene as they relate to the gene ABCB1. Furthermore, this assay endpoint can be referred to as a primary readout. To generalize the intended target to other relatable targets, this assay endpoint is annotated to the transporter intended target family, where subfamily is ABC transporter.
(§2) Human hepatocyte cultures were treated daily for two consecutive days with fresh dosing solutions containing appropriate concentrations of the 320 ToxCast chemicals (chemical identities were blinded to CellzDirect and other ToxCast collaborators), vehicle control (0.2% DMSO), and positive control inducers as summarized in Table 1. Due to the large number of treatment groups and chemicals examined, the ToxCast chemicals were divided into two groups (spanning two independent cultures of hepatocytes from separate donor preparations (Hu778: ToxCast plates 1 and 2; Hu776: ToxCast plates 3 and 4). Each preparation of human hepatocyte cultures was treated with respective vehicle control, medium only control, set of six positive controls/reference chemicals for the five hepatic receptor pathways, and a subset of eight of the ToxCast chemicals (indoxacarb, pyrithiobac-sodium, norflurazon, cyhalofop-butyl, methomyl, thiram, acetochlor, and propiconazole). These replicate data, coupled with internal replicates designed within the blinded ToxCast chemical library, provided additional data to evaluate interindividual differences between hepatocyte preparations and their potential impact on chemical profiles.Cell morphology and integrity were evaluated using phase-contrast microscopy as an indicator of hepatocyte cell health (Tyson & Green, 1987). Cultures for each treatment group (i.e., media, vehicle [0.2% DMSO], positive control inducers [multiple concentrations], and the ToxCast chemicals [multiple concentrations]) were observed and cell morphology was assessed relative to vehicle control cultures at each harvest time point (0, 6, 24, or 48 h). […] Images were evaluated at the conclusion of the study to assess changes in cell integrity and account for the effects of chemical exposure on uncharacteristic changes in concentration-dependent gene expression profiles. The results from these determinations of apparent cytotoxicity were annotated (yes/no) alongside the corresponding qNPA data for reference.At the conclusion of each treatment period, hepatocyte cultures (96-well) were washed with 1 volume of HBSS, lysed by addition of 25 ul ArrayPlate lysis buffer (HTG, Tucson, AZ), and 70 ul/well of Denaturation Oil, denatured by incubation at 95C for 10 min, and frozen at approximately -70C until analysis by nuclease protection assay (qNPA) (Roberts et al., 2007). […]

[6] = read-out: Broad substrate specificity ATP-binding cassette transporter ABCG2 (Homo sapiens) (UniProt Q9UNQ0); experiment: CLD_ABCG2_6hr: CellzDirect (CLD) Gene Expression Assay for ABC Transporter (ABCG2) at 6 hours (AID 2283660)
How it was run: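 ABCG2 mRNA induction measured by qNPA chemiluminescence in human primary hepatocyte cultures, 6 h post-dose. Chemicals tested at several concentrations against a 0.2% DMSO vehicle; positive-direction fit relative to DMSO.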

[7] = read-out: xenobiotic metabolism (CYP1A1), CYP1A1 (gene 1543); experiment: CLD_CYP1A1_6hr: CellzDirect (CLD) Gene Expression Assay for xenobiotic metabolism (CYP1A1) at 6 hours (AID 2283661)
Experimental: as §1, with “plate.CLD_CYP1A1_6hr” for “plate.CLD_ABCB1_6hr”, “CLD_CYP1A1_6hr” for “CLD_ABCB1_6hr”, “CLD_CYP1A1_6hr,” for “CLD_ABCB1_6hr,”, “CYP1A1.” for “ABCB1.”, “cyp” for “transporter”, “xenobiotic metabolism.” for “ABC transporter.”
as §2

[8] = read-out: xenobiotic metabolism (CYP2C9), CYP2C9 (gene 1559); experiment: CLD_CYP2C9_6hr: CellzDirect (CLD) Gene Expression Assay for xenobiotic metabolism (CYP2C9) at 6 hours (AID 2283664)
Experimental: as §1, with “plate.CLD_CYP2C9_6hr” for “plate.CLD_ABCB1_6hr”, “CLD_CYP2C9_6hr” for “CLD_ABCB1_6hr”, “CLD_CYP2C9_6hr,” for “CLD_ABCB1_6hr,”, “CYP2C9.” for “ABCB1.”, “cyp” for “transporter”, “xenobiotic metabolism.” for “ABC transporter.”
Human hepatocyte cultures were treated daily for two consecutive days with fresh dosing solutions containing appropriate concentrations of the 320 ToxCast chemicals (chemical identities were blinded to CellzDirect and other ToxCast collaborators), vehicle control (0.2% DMSO), and positive control inducers as summarized in Table 1. […] These replicate data, coupled with internal replicates designed within the blinded ToxCast chemical library, provided additional data to evaluate interindividual differences between hepatocyte preparations and their potential impact on chemical profiles.Cell morphology and integrity were evaluated using phase-contrast microscopy as an indicator of hepatocyte cell health (Tyson & Green, 1987). Cultures for each treatment group (i.e., media, vehicle [0.2% DMSO], positive control inducers [multiple concentrations], and the ToxCast chemicals [multiple concentrations]) were observed and cell morphology was assessed relative to vehicle control cultures at each harvest time point (0, 6, 24, or 48 h). […]

[9] = test system: Thyroperoxidase (TPO), gene 54314; experiment: CCTE_Simmons_AUR_rTPO: CCTE's Amplex UltraRed Assay for Thyroperoxidase (TPO) Inhibition, Simmons Lab (AID 2283662);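 on AC50: potency for loss of signal meaning inhibition of peroxidase activity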
How it was run: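 Rat thyroid microsomes (5 ug protein) with 25 uM Amplex UltraRed and 300 uM H2O2 in 200 mM phosphate buffer, 30 min at 37C in dark; fluorescence 544/590 nm. Eight concentrations, 5 nM–87.5 uM final, 0.5% DMSO, triplicate biological replicates.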

[10] = read-out: xenobiotic metabolism (CYP1A2), CYP1A2 (gene 1544); experiment: CLD_CYP1A2_6hr: CellzDirect (CLD) Gene Expression Assay for xenobiotic metabolism (CYP1A2) at 6 hours (AID 2283663)
How it was run: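 mRNA levels quantified by quantitative nuclease protection assay with chemiluminescence, 6 h after dosing human primary hepatocyte cultures (two donors) across several concentrations, vehicle 0.2% DMSO. Induction fitted upward versus DMSO; phase-contrast cytotoxicity annotated.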

Broad substrate specificity ATP-binding cassette transporter ABCG2 (Homo sapiens), sequence (Q9UNQ0 whole entry, looked up): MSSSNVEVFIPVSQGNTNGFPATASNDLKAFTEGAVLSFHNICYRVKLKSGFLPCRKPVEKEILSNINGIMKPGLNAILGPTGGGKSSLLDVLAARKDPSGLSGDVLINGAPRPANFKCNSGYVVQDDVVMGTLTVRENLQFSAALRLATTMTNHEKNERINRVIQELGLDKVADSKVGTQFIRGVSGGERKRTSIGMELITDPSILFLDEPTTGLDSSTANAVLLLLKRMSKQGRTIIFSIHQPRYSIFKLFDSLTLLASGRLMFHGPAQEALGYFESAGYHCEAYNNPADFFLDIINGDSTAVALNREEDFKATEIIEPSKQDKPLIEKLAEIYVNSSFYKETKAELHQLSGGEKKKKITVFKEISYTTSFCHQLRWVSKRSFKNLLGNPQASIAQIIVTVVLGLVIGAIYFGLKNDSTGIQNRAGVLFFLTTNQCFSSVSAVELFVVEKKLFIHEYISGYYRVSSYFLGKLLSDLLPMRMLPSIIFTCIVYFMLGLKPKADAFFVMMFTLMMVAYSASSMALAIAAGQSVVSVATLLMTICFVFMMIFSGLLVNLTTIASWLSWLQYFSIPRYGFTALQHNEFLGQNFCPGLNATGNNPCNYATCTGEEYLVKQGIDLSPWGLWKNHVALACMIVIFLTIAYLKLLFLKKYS

SMILES: Cc1ccccc1[N+](=O)[O-]
- outcome [1]: inactive

SMILES: Cc1cccc(C)c1N
- outcome [1]: inactive

SMILES: C[C@]12CCC(=O)C=C1CC[C@@H]1[C@@H]2CC[C@@]2(C)[C@H]1CC[C@]2(C)O
- outcome [1]: inactive
- outcome [2]: inactive

SMILES: CC(C)(O)C(=O)Nc1ccc([N+](=O)[O-])c(C(F)(F)F)c1
- AC50 [1]: 22.1 µM (active)
- outcome [2]: inactive

SMILES: Cc1cccc([N+](=O)[O-])c1
- outcome [1]: inactive
- outcome [2]: inactive

SMILES: O=C(O)C(F)(F)C(F)(F)C(F)(F)C(F)(F)C(F)(F)F
- outcome [1]: inactive
- outcome [2]: inactive

SMILES: ClC(Cl)=C(c1ccc(Cl)cc1)c1ccc(Cl)cc1
- outcome [1]: inactive
- outcome [2]: inactive

SMILES: CCCCCCOC(=O)c1ccccc1C(=O)OCCCCCC
- outcome [1]: inactive
- outcome [2]: inactive

SMILES: O=S(=O)(O)C(F)(F)C(F)(F)C(F)(F)C(F)(F)C(F)(F)C(F)(F)F
- outcome [1]: inactive
- outcome [2]: inactive

SMILES: N#Cc1ccc(N(CC(N)=O)CC(F)(F)F)cc1C(F)(F)F
- outcome [1]: inactive
- outcome [2]: inactive

SMILES: CCOC(=O)C(O)(c1ccc(Cl)cc1)c1ccc(Cl)cc1
- outcome [1]: inactive
- outcome [2]: inactive

SMILES: O=S(=O)(O)C(F)(F)C(F)(F)C(F)(F)C(F)(F)F
- outcome [1]: inactive
- outcome [2]: inactive

SMILES: NS(=O)(=O)C(F)(F)C(F)(F)C(F)(F)C(F)(F)C(F)(F)C(F)(F)C(F)(F)C(F)(F)F
- outcome [1]: inactive

SMILES: Nc1ccc(-c2ccc(N)cc2)cc1
- outcome [1]: inactive
- outcome [2]: inactive

SMILES: Cc1cc(O)ccc1Cl
- outcome [1]: inactive
- outcome [2]: inactive

SMILES: C=CC(=O)NCNC(=O)C=C
- outcome [1]: inactive
- outcome [2]: inactive

SMILES: Cc1ccccc1O
- outcome [1]: inactive
- outcome [2]: inactive

SMILES: ClC1=C(Cl)[C@]2(Cl)[C@@H]3[C@@H](Cl)[C@H]4O[C@H]4[C@@H]3C1(Cl)C2(Cl)Cl
- outcome [1]: inactive
- outcome [2]: inactive

SMILES: O=C(N[C@H]1CN2CCC1CC2)c1cc2ccoc2cn1
- outcome [1]: inactive
- outcome [2]: inactive

SMILES: CCCN(CCC)N=O
- outcome [1]: inactive
- outcome [2]: inactive

SMILES: CCOCCOC(C)=O
- outcome [1]: inactive
- outcome [2]: inactive

SMILES: CO/C=C(/C(=O)OC)c1ccccc1COc1cccc(C(F)(F)F)n1
- AC50 [1]: 7.84 µM (active)
- outcome [2]: inactive

SMILES: Nn1cnnc1
- outcome [1]: inactive
- outcome [2]: inactive

SMILES: Cc1cc(-c2ccc(N)c(C)c2)ccc1N
- outcome [1]: inactive
- outcome [2]: inactive

SMILES: O=C(NC(=O)c1cc(F)c(F)cc1Cl)Nc1cc(F)ccc1N1CCC(C(=O)O)CC1
- outcome [1]: inactive
- outcome [2]: inactive

SMILES: CC(C)C(=O)OCC(C)(C)C(OC(=O)C(C)C)C(C)C (centres undefined)
- outcome [1]: inactive
- outcome [2]: inactive

SMILES: Oc1ccc(Cl)cc1Cl
- outcome [1]: inactive
- outcome [2]: inactive

SMILES: CN(C)CCO
- outcome [1]: inactive
- outcome [2]: inactive

SMILES: Clc1ccc(C(c2ccccc2Cl)C(Cl)(Cl)Cl)cc1 (centres undefined)
- outcome [1]: inactive
- outcome [2]: inactive

SMILES: C1CC2OC2CC1C1CO1 (centres undefined)
- outcome [1]: inactive
- outcome [2]: inactive

SMILES: c1cc2ccc3cccc4ccc(c1)c2c34
- outcome [1]: inactive
- outcome [2]: inactive

SMILES: Cc1cc2c3c(c1)C(c1ccccc1)=N[C@@H](NC(=O)c1ccncc1)C(=O)N3CC2
- outcome [1]: inactive
- outcome [2]: inactive

SMILES: C=CC(N)=O
- outcome [2]: inactive

SMILES: Clc1ccc(Cl)cc1
- outcome [1]: inactive
- outcome [2]: inactive
- outcome [3]: inactive
- outcome [4]: inactive

SMILES: CCC(C)(CC)c1cc(NC(=O)c2c(OC)cccc2OC)on1
- outcome [1]: inactive
- outcome [2]: inactive
- outcome [5]: inactive
- outcome [6]: inactive
- outcome [7]: inactive
- outcome [8]: inactive

SMILES: c1ccc(-c2ccccc2)cc1
- outcome [1]: inactive
- outcome [9]: inactive

SMILES: Oc1ccc(C(c2ccc(O)cc2)(C(F)(F)F)C(F)(F)F)cc1
- AC50 [1]: 53 µM (active)
- outcome [2]: inactive
- AC50 [9]: 21.7 µM (active)

SMILES: CN(C)c1nc(=O)n(C2CCCCC2)c(=O)n1C
- outcome [1]: inactive
- outcome [2]: inactive
- outcome [5]: inactive
- outcome [6]: inactive
- outcome [7]: inactive
- outcome [10]: inactive
- outcome [8]: inactive
